In PubChem BioAssay (NCATS):
Records with an inconclusive call do not appear. Activity calls are given as the source filed them. Unless noted, calls come from the whole dose curve; as a rule, active = well fitted curve in either direction with a large enough effect (not every such curve was filed as active); inconclusive = small, poorly fitted or top-dose-only effect, or another doubt; inactive = flat fitted curve, though single readings scatter.

Columns and labels:
[1] = target: Lysosomal acid glucosylceramidase (Homo sapiens) (UniProt P04062); assay: Glucocerebrosidase-p2 (AID 348; in the data active = potency below about 10 µM; note: potency is the fitted concentration of half-maximal effect); details: purified GBA, blue fluorogenic substrate, 40 min
Summary of the method: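 Compounds titrated from 0.6 nM upwards against 0.2 nM enzyme in pH 5.9 citric acid/KH2PO4, taurocholate, tween-20; blue fluorogenic substrate 80 uM, 40 min room temperature, stopped and read Ex 365/Em 440 for AC50.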

[2] = AP1 Signaling Pathway (AID 357); details: ME-180 AP-1-bla reporter, EGF-induced, beta-lactamase ratio, 5 h; at 7.69 µM (top of the series) unless noted; note: % is set by controls: 0 for no effect and ±100 for the full control effect
Summary of the method: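 AP-1-bla ME-180 cells with beta-lactamase reporter under AP-1 response element, stimulated with EC50 EGF; compounds titrated, 5 hours at 37 degrees Celsius. CCF4 read at 460/530 nm ratio; positive and negative modulators judged by AC50.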

[3] = NFAT Signaling Pathway (AID 444); details: Jurkat NFAT-bla M1, carbachol, beta-lactamase ratio, 5 h; at 7.69 µM (top of the series) unless noted;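 note: carbachol stimulus at about its EC50 of 1 µM final; % is set by controls: 0 for no effect and ±100 for the full control effect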
Summary of the method: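 Jurkat cells with NFAT-driven β-lactamase reporter and co-expressed M1 receptor, stimulated with carbachol (final 1 uM, ~EC50), compound titration, 5 h at 37 °C. CCF4 loaded 1 h at RT; 460/530 nm ratio gave %activity and AC50.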

[4] = Stat Signaling Pathway (AID 446); details: ME-180 (cervical carcinoma) SIE beta-lactamase reporter, IL-6 stimulated, 5 h; at 7.69 µM (top of the series) unless noted;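 note: ME-180 cervical cancer cells given 40 pM IL-6 alongside compound; SIE-controlled beta-lactamase reporter measured as 460/530 nm FRET emission ratio; % is set by controls: 0 for no effect and ±100 for the full control effect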
Summary of the method: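 IL-6/STAT signaling read in ME-180 cells via an SIE beta-lactamase reporter. Stimulus was 40 pM IL-6 (its AC50) for 5 hrs, so both activation and inhibition register.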

[5] = target: Glucocorticoid receptor (Homo sapiens) (UniProt P04150); assay: GR-GFP Redistribution (AID 450;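 active = compounds whose dose series gives a full or clear partial fitted curve of increased nuclear translocation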; note: potency is the fitted concentration of half-maximal effect); details: U2OS GR-GFP nuclear translocation, laser cytometry, 2 h
[6] = target: Glucocorticoid receptor (Homo sapiens) (UniProt P04150); assay: GR-EFC Redistribution (AID 451; calls by dose curve; note: potency is the fitted concentration of half-maximal effect); details: CHO-K1 GR-EFC translocation, beta-gal luminescence, 2 h
Summary of the method: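 CHO-K1 cells expressing nuclear EA and GR-ED fragments of b-gal; compounds titrated up to 46 uM final, 2 h at 37 C. GR nuclear translocation read as complemented b-gal luminescence after 1 h RT detection.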

[7] = target: Mitogen-activated protein kinase 10 (Mus musculus) (UniProt Q61831); assay: JNK3 AlphaScreen Assay (AID 530); details: JNK3 lysate, c-Jun phosphorylation; series mostly up to 11.4 µM;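 note: kinase came from lysate of stimulated human HepG2 cells; signal reports phosphorylation of biotinylated GST-cJun 1-79 at Ser73 with 10 µM ATP; % is set by controls: 0 for no effect and ±100 for the full control effect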
Summary of the method: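 Pre-activated (IL-1β/TNFα) JNK3 in HepG2 lysates phosphorylates biotin-GST-cJun(1-79), 10 uM ATP; anti-phospho-cJun(Ser73) AlphaScreen read at room temperature, pH 7.6 Tris buffer. Compounds pre-incubated 15 min as titrations.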

[8] = target: 3',5'-cyclic-AMP phosphodiesterase 4B (Homo sapiens) (UniProt Q07343); assay: qHTS Assay for Inhibitors of PDE-IV (AID 607; active = well fitted activation curve with a large enough effect in the main read-out, with a control signal flat, not every such curve was filed as active; note: % of control where 0% means no effect); details: HEK293 ACTOne CNG channel cells, membrane potential fluorescence; series mostly up to 22.9 µM
Summary of the method: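 Live HEK293 cells with a modified cyclic nucleotide-gated (CNG) channel report intracellular cAMP via membrane-potential dye fluorescence (ex 535/em 590 nm). Endogenous PDE-IV was targeted. Compounds were tested at up to 22.9 uM final; RO 20-1724 100 uM served as control.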

3',5'-cyclic-AMP phosphodiesterase 4B (Homo sapiens), sequence (Q07343 whole entry, looked up): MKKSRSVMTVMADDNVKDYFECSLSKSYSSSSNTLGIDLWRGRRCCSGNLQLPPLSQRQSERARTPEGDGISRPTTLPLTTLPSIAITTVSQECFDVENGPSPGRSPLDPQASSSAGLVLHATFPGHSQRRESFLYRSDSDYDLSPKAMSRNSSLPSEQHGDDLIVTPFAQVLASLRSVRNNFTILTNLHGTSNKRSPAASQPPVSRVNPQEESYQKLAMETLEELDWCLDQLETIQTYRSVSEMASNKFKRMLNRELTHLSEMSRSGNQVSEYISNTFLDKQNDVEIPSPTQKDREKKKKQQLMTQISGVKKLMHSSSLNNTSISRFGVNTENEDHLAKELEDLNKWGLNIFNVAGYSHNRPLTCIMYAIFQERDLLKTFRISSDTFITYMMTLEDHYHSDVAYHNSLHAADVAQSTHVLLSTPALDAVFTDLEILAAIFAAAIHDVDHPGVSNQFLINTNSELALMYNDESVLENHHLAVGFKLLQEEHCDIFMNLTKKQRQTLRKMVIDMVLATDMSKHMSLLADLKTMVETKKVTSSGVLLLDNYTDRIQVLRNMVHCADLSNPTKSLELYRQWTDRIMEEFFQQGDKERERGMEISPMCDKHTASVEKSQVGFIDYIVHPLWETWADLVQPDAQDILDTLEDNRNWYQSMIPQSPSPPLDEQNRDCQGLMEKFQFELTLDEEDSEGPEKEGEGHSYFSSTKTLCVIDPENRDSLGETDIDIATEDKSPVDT
Glucocorticoid receptor (Homo sapiens), sequence (P04150 whole entry, looked up, the tested form may be a part): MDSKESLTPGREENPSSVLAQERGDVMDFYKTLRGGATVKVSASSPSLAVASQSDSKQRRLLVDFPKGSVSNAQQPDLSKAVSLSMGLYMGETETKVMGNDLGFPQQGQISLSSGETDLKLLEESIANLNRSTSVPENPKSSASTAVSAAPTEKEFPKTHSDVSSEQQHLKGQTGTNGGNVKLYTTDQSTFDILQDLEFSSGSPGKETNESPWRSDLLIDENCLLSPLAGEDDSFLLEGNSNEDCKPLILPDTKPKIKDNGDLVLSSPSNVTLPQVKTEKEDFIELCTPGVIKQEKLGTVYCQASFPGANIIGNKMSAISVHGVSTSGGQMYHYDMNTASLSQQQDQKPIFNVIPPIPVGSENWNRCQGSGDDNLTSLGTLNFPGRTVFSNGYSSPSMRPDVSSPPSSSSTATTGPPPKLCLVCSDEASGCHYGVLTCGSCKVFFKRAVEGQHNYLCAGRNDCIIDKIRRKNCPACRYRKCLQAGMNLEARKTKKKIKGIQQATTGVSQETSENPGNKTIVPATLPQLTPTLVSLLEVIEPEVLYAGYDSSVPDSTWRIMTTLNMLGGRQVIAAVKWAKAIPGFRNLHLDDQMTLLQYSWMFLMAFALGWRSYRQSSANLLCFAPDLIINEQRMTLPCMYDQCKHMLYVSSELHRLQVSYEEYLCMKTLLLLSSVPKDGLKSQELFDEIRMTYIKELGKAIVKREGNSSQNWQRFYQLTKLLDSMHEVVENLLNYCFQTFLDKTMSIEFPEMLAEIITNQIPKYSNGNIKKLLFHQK
Lysosomal acid glucosylceramidase (Homo sapiens), sequence (P04062 whole entry, looked up): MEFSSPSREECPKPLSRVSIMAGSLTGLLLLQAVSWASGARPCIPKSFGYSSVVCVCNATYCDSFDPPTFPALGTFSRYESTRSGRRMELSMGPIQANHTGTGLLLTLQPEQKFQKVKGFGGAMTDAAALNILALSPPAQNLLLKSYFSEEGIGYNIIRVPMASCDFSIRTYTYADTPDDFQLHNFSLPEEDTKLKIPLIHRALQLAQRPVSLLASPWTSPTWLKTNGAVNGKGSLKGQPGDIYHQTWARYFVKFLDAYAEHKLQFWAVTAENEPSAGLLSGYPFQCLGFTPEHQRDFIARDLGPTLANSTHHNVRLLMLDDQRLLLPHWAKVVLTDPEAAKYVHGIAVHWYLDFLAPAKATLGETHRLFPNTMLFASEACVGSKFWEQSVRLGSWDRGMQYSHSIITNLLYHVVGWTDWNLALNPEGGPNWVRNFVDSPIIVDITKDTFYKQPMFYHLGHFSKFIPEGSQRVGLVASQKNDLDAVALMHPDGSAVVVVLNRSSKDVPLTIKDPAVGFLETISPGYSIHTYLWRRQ

COc1ccc(Cc2ccc3[nH]c(=O)cc(C)c3c2)cc1S(=O)(=O)O
inactive: Potency [1] > 11.4 µM | activity change, negative = inhibition [2] 7.37% | activity change, negative = inhibition [3] 8.36% | activity, negative = inhibition [4] 5.41% | Potency [5] > 46 µM | Potency [6] > 9.22 µM | Potency [7] | Potency [8]

c1nnc(NCNc2nncs2)s1
inactive: Potency [1] > 11.4 µM | activity change, negative = inhibition [2] 12.8% | activity change, negative = inhibition [3] 7.13% | activity, negative = inhibition [4] -7.18% | Potency [5] > 46 µM | Potency [6] > 9.22 µM | Potency [7] | Potency [8]

O=C1CC[C@](CCc2nc3ccccc3[nH]2)(c2ccccc2)C(=O)N1
inactive: Potency [1] > 11.4 µM | activity change, negative = inhibition [2] 1.26% | activity change, negative = inhibition [3] 7.74% | activity, negative = inhibition [4] 3.31% | Potency [5] > 46 µM | Potency [6] > 9.22 µM | Potency [7] | Potency [8]

OC1(C(O)(c2ccc(-c3ccccc3)cc2)c2ccc(-c3ccccc3)cc2)CCCCC1
inactive: Potency [1] > 11.4 µM | activity change, negative = inhibition [2] 7.3% | activity change, negative = inhibition [3] 2.32% | activity, negative = inhibition [4] 1.1% | Potency [5] > 46 µM | Potency [6] > 9.22 µM | Potency [7] | Potency [8]

C[C@H](OP(=O)(O)O)[C@H](N)C(=O)O
inactive: Potency [1] > 11.4 µM | activity change, negative = inhibition [2] 0.907% | activity change, negative = inhibition [3] 13.7% | activity, negative = inhibition [4] -1.55% | Potency [5] > 46 µM | Potency [6] > 9.22 µM | Potency [7] | Potency [8]

O=C(O)CCCN1CCCCC1
inactive: Potency [1] > 11.4 µM | activity change, negative = inhibition [2] 9.35% | activity change, negative = inhibition [3] 1.19% | activity, negative = inhibition [4] 9.26% | Potency [5] > 46 µM | Potency [6] > 9.22 µM | Potency [7] | Potency [8]

C[C@H](CC(=O)O)C(C(=O)O)C(=O)O
inactive: Potency [1] > 11.4 µM | activity change, negative = inhibition [2] -3.69% | activity change, negative = inhibition [3] -5.24% | activity, negative = inhibition [4] -3.1% | Potency [5] > 46 µM | Potency [6] > 9.22 µM | Potency [7] | Potency [8]

COc1ccc2c(c1)[n+]([O-])c(/C(C)=N/NC(N)=S)c(C)[n+]2[O-]
inactive: Potency [1] > 11.4 µM | activity change, negative = inhibition [2] -7.76% | activity change, negative = inhibition [3] 5.82% | activity, negative = inhibition [4] 0.294% | Potency [5] > 46 µM | Potency [6] > 9.22 µM | Potency [7] | Potency [8]

CCSCCCC(=O)O
inactive: Potency [1] > 11.4 µM | activity change, negative = inhibition [2] -6.6% | activity change, negative = inhibition [3] 2.17% | activity, negative = inhibition [4] 8.19% | Potency [5] > 46 µM | Potency [6] > 9.22 µM | Potency [7] | Potency [8]

O=C1c2ccccc2-c2ccc(N=[N+]([O-])c3ccc4c(c3)C(=O)c3ccccc3-4)cc21
inactive: Potency [1] > 11.4 µM | activity change, negative = inhibition [2] 5.38% | activity change, negative = inhibition [3] 10.2% | activity, negative = inhibition [4] 7.21% | Potency [5] > 46 µM | Potency [6] > 9.22 µM | Potency [7] | Potency [8]

c1ccc(CCNCc2ccco2)nc1
inactive: Potency [1] > 11.4 µM | activity change, negative = inhibition [2] 3.76% | activity change, negative = inhibition [3] -2.01% | activity, negative = inhibition [4] 1.92% | Potency [5] > 46 µM | Potency [6] > 9.22 µM | Potency [7] | Potency [8]

C[C@H](CCC(=O)O)[C@H]1CC[C@@H]2[C@@H]3CC[C@H]4C[C@@H](O)CC[C@@]4(C)[C@@H]3C[C@H](O)[C@@]21C
inactive: Potency [1] > 11.4 µM | activity change, negative = inhibition [2] 4.11% | activity change, negative = inhibition [3] 27.2% | activity, negative = inhibition [4] 2.1% | Potency [5] > 46 µM | Potency [6] > 9.22 µM | Potency [7] | Potency [8]

CC(C)=N[C@H](C(=O)O)C(C)(C)S
inactive: Potency [1] > 11.4 µM | activity change, negative = inhibition [2] 10% | activity change, negative = inhibition [3] 3.46% | activity, negative = inhibition [4] 6.64% | Potency [5] > 46 µM | Potency [6] > 9.22 µM | Potency [7] | Potency [8]

NC(N)=NC(N)=Nc1ccc(C(=O)O)cc1
inactive: Potency [1] > 11.4 µM | activity change, negative = inhibition [2] 7% | activity change, negative = inhibition [3] 6.33% | activity, negative = inhibition [4] 16.2% | Potency [5] > 46 µM | Potency [6] > 9.22 µM | Potency [7] | Potency [8]

O=C1c2ccccc2C(=O)N1C1(C(=O)NC2(C(=O)O)CCCC2)CCCC1
inactive: Potency [1] > 11.4 µM | activity change, negative = inhibition [2] 0.0237% | activity change, negative = inhibition [3] 10.1% | activity, negative = inhibition [4] 0.797% | Potency [5] > 46 µM | Potency [6] > 9.22 µM | Potency [7] | Potency [8]

NC1=N[C@H](c2ccc(Cl)cc2)N(c2ccc(S(N)(=O)=O)cc2)C(N)=N1
inactive: Potency [1] > 11.4 µM | activity change, negative = inhibition [2] -2.15% | activity change, negative = inhibition [3] -10.1% | activity, negative = inhibition [4] -0.371% | Potency [5] > 46 µM | Potency [6] > 9.22 µM | Potency [7] | Potency [8]

[Cu].[NH-][C@H](CC(=O)O)C(=O)O.[NH-][C@H](CC(=O)O)C(=O)O
inactive: Potency [1] > 11.4 µM | activity change, negative = inhibition [2] 5.72% | activity change, negative = inhibition [3] 8.79% | activity, negative = inhibition [4] 13.3% | Potency [5] > 46 µM | Potency [6] > 9.22 µM | Potency [7] | Potency [8]

C[C@@H](N)/C(N)=N/O
inactive: Potency [1] > 11.4 µM | activity change, negative = inhibition [2] -1.61% | activity change, negative = inhibition [3] 6.7% | activity, negative = inhibition [4] 5.63% | Potency [5] > 46 µM | Potency [6] > 9.22 µM | Potency [7] | Potency [8]
